# According to PubChem BioAssay (EPA / NIEHS):
# Values joined by “and” are separate entries in the source; they are usually repeats but may differ in a detail not shown here. Equal entries are not always repeated. Records with an inconclusive call do not appear. Active and inactive are the calls of the source. Rule for the calls, unless noted: active = hit-call score of the fitted dose curve at least 0.9, where 1 is the maximum; inconclusive = response in the unintended direction; inactive = score below 0.9.
# Key:
# [1] = CCTE_Mundy_HCI_Cortical_NOG_NeuronCount: CCTE's Neurite Outgrowth Assay in rat cortical cells for Neuron Count, Mundy Lab (AID 2284236);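 note: neurons counted by imaging betaIII-tubulin and Hoechst stained cortical cells; cells exposed to compound for about 48 hours before fixation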
# Method in brief: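 Read-out: neuron number by high-content imaging of betaIII-tubulin (Alexa Fluor-488) and Hoechst-labelled rat primary cortical cells.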
# [2] = tested on: zebrafish Estrogen Receptor (ER2b), gene 317733; assay: ATG_zfER2b_XSP2: Attagene TRANS-FACTORIAL Multi-Species (XSP2) HepG2 Assay for zebrafish Estrogen Receptor (ER2b) (AID 2283823);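 note: fitted upward as reporter gain over DMSO so potency reflects activation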
# Method in brief: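 HepG2 human liver cells transiently transfected with multiplexed GAL4-UAS reporter units expressing chimeric NR-Gal4 proteins; compounds dosed for 24 h. Reporter mRNA quantified by RT-PCR, 6-FAM labelling and capillary electrophoresis; gain-of-signal fitted against DMSO baseline.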
# [3] = tested on: frog Estrogen Receptor (ER2), gene 100174814; assay: ATG_frER2_XSP2: Attagene TRANS-FACTORIAL Multi-Species (XSP2) HepG2 Assay for frog Estrogen Receptor (ER2) (AID 2283828)
# Method in brief: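 Cells were transfected with reporter constructs under GAL4-UAS control, dosed with chemicals for 24 h, then lysed for RNA; the frog ER2-driven reporter mRNA was quantified by capillary electrophoresis of labeled PCR fragments, with activity fitted upward from DMSO.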
# [4] = target: Peroxisome proliferator-activated receptor gamma (Homo sapiens) (UniProt P37231); assay: ATG_hPPARg_XSP2: Attagene TRANS-FACTORIAL Multi-Species (XSP2) HepG2 Assay for human Peroxisome Proliferator-activated Receptor gamma (PPARg) (AID 2283829);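 note: actives raise reporter mRNA above DMSO so AC50 reflects PPARg activation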
# Chain of Peroxisome proliferator-activated receptor gamma (Homo sapiens) (P37231 whole entry, looked up, the tested form may be a part): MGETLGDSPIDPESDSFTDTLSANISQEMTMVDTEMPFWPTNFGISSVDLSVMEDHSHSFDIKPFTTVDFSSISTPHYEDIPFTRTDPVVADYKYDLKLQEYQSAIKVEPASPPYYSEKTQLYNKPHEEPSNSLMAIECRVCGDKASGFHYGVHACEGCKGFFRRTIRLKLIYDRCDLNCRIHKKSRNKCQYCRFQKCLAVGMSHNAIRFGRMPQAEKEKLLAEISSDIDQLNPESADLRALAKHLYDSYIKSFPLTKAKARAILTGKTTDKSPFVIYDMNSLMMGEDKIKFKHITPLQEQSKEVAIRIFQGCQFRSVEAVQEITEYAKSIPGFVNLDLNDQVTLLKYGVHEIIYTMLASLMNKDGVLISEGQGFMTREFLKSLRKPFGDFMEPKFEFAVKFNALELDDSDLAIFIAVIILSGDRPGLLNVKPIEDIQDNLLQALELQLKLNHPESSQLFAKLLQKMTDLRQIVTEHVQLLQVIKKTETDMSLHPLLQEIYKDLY
# Method in brief: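 Reporter transcripts were measured by RT-PCR, fluorescent labeling, HpaI digestion and capillary electrophoresis, relative to DMSO, 24 h post-dosing. Transiently transfected HepG2 expressed NR-Gal4 chimeras regulating GAL4-UAS reporters; medium contained 3 nM 6-alpha-fluorotestosterone plus 1.5 nM norgestrel.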
# [5] = target: Nuclear receptor subfamily 1 group I member 2 (Mus musculus) (UniProt O54915); assay: ATG_mPXR_XSP2: Attagene TRANS-FACTORIAL Multi-Species (XSP1) HepG2 Assay for mouse Pregnane X Receptor (PXR) (AID 2283831)
# Chain of Nuclear receptor subfamily 1 group I member 2 (Mus musculus) (O54915 whole entry, looked up, the tested form may be a part): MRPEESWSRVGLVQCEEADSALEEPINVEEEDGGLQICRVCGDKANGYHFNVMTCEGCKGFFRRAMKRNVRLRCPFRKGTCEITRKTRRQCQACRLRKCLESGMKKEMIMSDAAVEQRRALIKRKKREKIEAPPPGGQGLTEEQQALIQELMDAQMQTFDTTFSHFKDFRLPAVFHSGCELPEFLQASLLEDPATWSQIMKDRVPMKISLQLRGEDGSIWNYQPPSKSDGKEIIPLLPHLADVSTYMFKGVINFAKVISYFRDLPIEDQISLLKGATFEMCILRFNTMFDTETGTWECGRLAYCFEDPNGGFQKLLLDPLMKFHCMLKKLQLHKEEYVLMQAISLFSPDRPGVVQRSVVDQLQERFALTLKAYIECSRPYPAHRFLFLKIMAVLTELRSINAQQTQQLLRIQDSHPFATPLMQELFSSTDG
# Method in brief: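 Reporter transcripts measured after 24 h dosing by RT-PCR with 6-FAM labelling, HpaI digestion and capillary electrophoresis. Transiently transfected HepG2 with NR-Gal4 chimeras; increase over DMSO baseline scored.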
# [6] = tested on: zebrafish Peroxisome Proliferator-activated Receptor gamma (PPARg), gene 557037; assay: ATG_zfPPARg_XSP2: Attagene TRANS-FACTORIAL Multi-Species (XSP2) HepG2 Assay for zebrafish Peroxisome Proliferator-activated Receptor gamma (PPARg) (AID 2283833);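 note: reporter mRNA from a zebrafish PPARg GAL4 chimera measured by RT-PCR and capillary electrophoresis; actives increase reporter signal over DMSO so AC50 reflects activation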
# Method in brief: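 After 24 h chemical exposure, RNA from transiently transfected HepG2 (chimeric NR-Gal4 TRANS reporters) was reverse-transcribed, PCR-amplified, 6-FAM-labelled, HpaI-cut and sized by capillary electrophoresis. Induction was scored in the positive direction relative to DMSO.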
# [7] = tested on: turtle Thyroid Hormone Receptor, alpha (TRa), gene 101949057; assay: ATG_trTRa_XSP2: Attagene TRANS-FACTORIAL Multi-Species (XSP1) HepG2 Assay for turtle Thyroid Hormone Receptor, alpha (TRa) (AID 2283834);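 note: hits raise reporter mRNA over the DMSO baseline so AC50 marks activators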
# Method in brief: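 Turtle TRa-Gal4 chimera activity in transfected human HepG2 cells: reporter transcripts quantified by RT-PCR, 6-FAM labelling and capillary electrophoresis 24 h post-dosing; positive direction versus DMSO, medium containing 3 nM 6-alpha-fluorotestosterone and 1.5 nM norgestrel.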
# [8] = ATG_M_61_XSP2: Attagene TRANS-FACTORIAL Multi-Species (XSP2) HepG2 Assay for M61 Transcription Factor (Internal Marker) (AID 2283835; active = hit-call score of the fitted dose curve at least 0.9, where 1 is the maximum; inactive = score below 0.9;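 note: reporter mRNA of an internal background marker read by RT-PCR and capillary electrophoresis; active means a rise in signal above the DMSO baseline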)
# Method in brief: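 Transient MRTU transfection of human HepG2; 24 h chemical dosing with 3 nM 6-alpha-fluorotestosterone + 1.5 nM norgestrel added for AR stimulation. RNA isolated, RT, PCR, FAM-labelled, HpaI cut, CE read. Positive direction vs DMSO.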
# [9] = target: zebrafish Thyroid Hormone Receptor beta (TRb), thrb (gene 30607) (UniProt Q9PVE4); assay: ATG_zfTRb_XSP2: Attagene TRANS-FACTORIAL Multi-Species (XSP1) HepG2 Assay for zebrafish Thyroid Hormone Receptor beta (TRb) (AID 2283836)
# Chain of zebrafish Thyroid Hormone Receptor beta (TRb), thrb (gene 30607) (Q9PVE4 whole entry, looked up): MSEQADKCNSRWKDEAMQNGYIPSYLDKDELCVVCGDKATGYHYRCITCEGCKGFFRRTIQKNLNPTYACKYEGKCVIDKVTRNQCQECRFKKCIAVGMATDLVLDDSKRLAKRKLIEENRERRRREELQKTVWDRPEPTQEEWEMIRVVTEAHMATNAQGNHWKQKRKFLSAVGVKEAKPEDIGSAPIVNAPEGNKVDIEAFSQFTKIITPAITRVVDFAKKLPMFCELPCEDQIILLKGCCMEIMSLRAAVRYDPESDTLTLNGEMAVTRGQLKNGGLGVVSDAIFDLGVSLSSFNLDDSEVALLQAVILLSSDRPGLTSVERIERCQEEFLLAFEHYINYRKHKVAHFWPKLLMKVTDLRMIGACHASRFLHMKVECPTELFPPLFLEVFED
# Method in brief: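 Multiplexed trans-activation in HepG2 cells, 24 h treatment, with reporter mRNA read by RT-PCR and capillary electrophoresis. Gain-of-signal against DMSO.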
# [10] = ATG_XTT_Cytotoxicity_XSP2: Cytotoxicity Assessment in the Attagene TRANS-FACTORIAL Multi-Species (XSP2) HepG2 Assay (AID 2283837)
# Method in brief: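 XTT-based cell number read-out in human HepG2 liver cells carrying transfected reporter units, measured 24 h after chemical dosing. Activity is signal loss versus DMSO baseline.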
# [11] = target: human Thyroid hormone Receptor alpha (TRa), THRA (gene 7067) (UniProt P10827); assay: ATG_hTRa_XSP2: Attagene TRANS-FACTORIAL Multi-Species (XSP2) HepG2 Assay for human Thyroid hormone Receptor alpha (TRa) (AID 2283838)
# Chain of human Thyroid hormone Receptor alpha (TRa), THRA (gene 7067) (P10827 whole entry, looked up, the tested form may be a part): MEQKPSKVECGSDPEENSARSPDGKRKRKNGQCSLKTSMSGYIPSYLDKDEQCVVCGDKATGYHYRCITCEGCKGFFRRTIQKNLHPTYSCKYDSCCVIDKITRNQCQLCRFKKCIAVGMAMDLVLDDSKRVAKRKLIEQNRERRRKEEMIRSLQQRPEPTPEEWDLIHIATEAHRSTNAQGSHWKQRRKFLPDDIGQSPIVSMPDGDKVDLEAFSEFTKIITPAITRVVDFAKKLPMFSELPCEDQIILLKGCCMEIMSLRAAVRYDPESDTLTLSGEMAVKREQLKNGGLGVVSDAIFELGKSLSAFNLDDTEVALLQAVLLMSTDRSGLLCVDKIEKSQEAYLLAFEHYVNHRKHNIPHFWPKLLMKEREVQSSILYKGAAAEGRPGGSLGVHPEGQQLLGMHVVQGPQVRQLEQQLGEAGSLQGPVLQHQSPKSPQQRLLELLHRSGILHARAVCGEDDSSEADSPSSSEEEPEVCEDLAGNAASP
# Method in brief: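 Gain-of-signal in reporter mRNA, relative to DMSO, after 24 h dosing of transfected HepG2; quantitation by RT-PCR fragment analysis on capillary electrophoresis.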
# [12] = target: frog Thyroid hormone Receptor alpha (TRa), thra-a (gene 397942) (UniProt P15204); assay: ATG_frTRa_XSP2: Attagene TRANS-FACTORIAL Multi-Species (XSP2) HepG2 Assay for frog Thyroid hormone Receptor alpha (TRa) (AID 2283839)
# Chain of frog Thyroid hormone Receptor alpha (TRa), thra-a (gene 397942) (P15204 whole entry, looked up, the tested form may be a part): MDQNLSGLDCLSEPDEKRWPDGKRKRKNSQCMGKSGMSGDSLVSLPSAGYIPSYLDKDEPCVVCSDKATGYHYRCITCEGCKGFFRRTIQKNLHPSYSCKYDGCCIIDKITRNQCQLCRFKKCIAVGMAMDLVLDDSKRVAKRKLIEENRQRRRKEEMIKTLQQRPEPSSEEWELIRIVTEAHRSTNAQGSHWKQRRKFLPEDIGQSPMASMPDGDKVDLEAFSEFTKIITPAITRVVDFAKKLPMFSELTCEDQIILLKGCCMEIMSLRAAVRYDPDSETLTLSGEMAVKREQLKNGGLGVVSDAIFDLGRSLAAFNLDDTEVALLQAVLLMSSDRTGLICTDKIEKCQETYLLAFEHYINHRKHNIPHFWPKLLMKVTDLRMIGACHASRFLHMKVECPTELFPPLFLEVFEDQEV
# Method in brief: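 Reporter transcripts were measured by RT-PCR with capillary electrophoresis after 24 h dosing of HepG2 carrying transiently transfected multi-reporter units, including a chimeric frog TRa-GAL4 construct. Activity was taken as increase over DMSO vehicle.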
# [13] = target: human Thyroid hormone Receptor beta (TRb), THRB (gene 7068) (UniProt P10828); assay: ATG_hTRb_XSP2: Attagene TRANS-FACTORIAL Multi-Species (XSP2) HepG2 Assay for human Thyroid hormone Receptor beta (TRb) (AID 2283840);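 note: actives raise reporter mRNA so potency reflects agonist-like gain of signal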
# Chain of human Thyroid hormone Receptor beta (TRb), THRB (gene 7068) (P10828 whole entry, looked up, the tested form may be a part): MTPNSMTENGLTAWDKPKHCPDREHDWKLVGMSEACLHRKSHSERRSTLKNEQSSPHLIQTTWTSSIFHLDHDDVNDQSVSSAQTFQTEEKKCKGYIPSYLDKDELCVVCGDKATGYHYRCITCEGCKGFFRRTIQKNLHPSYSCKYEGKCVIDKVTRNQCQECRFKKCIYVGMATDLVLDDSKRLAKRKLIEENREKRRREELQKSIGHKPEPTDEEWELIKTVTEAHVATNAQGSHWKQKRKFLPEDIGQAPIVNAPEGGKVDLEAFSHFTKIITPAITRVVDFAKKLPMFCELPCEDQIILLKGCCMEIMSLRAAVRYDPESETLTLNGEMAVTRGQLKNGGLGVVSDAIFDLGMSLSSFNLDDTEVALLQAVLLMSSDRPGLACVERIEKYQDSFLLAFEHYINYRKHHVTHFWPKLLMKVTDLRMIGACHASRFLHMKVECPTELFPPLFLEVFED
# Method in brief: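 Activity of exogenous human TRb–Gal4 fusion measured by reporter mRNA from RT-PCR and capillary electrophoresis, 24 h after dosing transfected HepG2. 6-alpha-fluorotestosterone (3 nM) and norgestrel (1.5 nM) present. Gain-of-signal fit relative to DMSO.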
# [14] = TOX21_TR_RXR_BLA_Agonist_Followup_viability: Viability Assessment in the Tox21 Thyroid Hormone Receptor beta Retinoid X Receptor alpha (RXRa) Agonism Beta-lactamase (BLA) Follow-Up Assay (AID 2283970)
# Method in brief: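 Luminescent ATP read (CellTiter-Glo) after 16h exposure of RXRa-UAS-bla HEK293T cells at 37C/5% CO2. Activity normalized to DMSO; signal loss scored as reduced viability.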
# THRA (gene 7067) = THRA (gene 7067) (UniProt P10827); assay: TOX21_TRA_COA_Antagonist_Followup_ratio: Tox21 Thyroid Hormone Receptor alpha Antagonism through Coactivator Recruitment Follow-Up Assay, Ratio (AID 2283953)
# Chain of THRA (gene 7067) (P10827 whole entry, looked up, the tested form may be a part): as the sequence (P10827 whole entry, looked up, the tested form may be a part) above
# Method in brief: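 We measured antagonism of T3-type coactivator recruitment using a TR-FRET ratio (emission 520 and 495 nm) between a Tb-labelled anti-GST antibody on TRα LBD (2.5 nM) and SRC-2 peptide (200 nM). Activity was scaled between DMSO and T3 wells.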
# THRB (gene 7068) = THRB (gene 7068) (UniProt P10828); assay: TOX21_TRB_COA_Antagonist_Followup_ratio: Tox21 Thyroid Hormone Receptor beta Antagonism through Coactivator Recruitment Follow-Up Assay, Ratio (AID 2283967)
# Chain of THRB (gene 7068) (P10828 whole entry, looked up, the tested form may be a part): as the sequence (P10828 whole entry, looked up, the tested form may be a part) above
# Method in brief: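 GST-TRb LBD 5.0 nM + 0.10% BSA, compound added; fluorescein-SRC-2 peptide 200 nM, Tb-anti-GST Ab 2 nM. TR-FRET, ex 340 / em 520:495 ratio. Norm: DMSO 0%, T3 100%.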
# [15] = CPHEA_Stoker_NIS_Cytotoxicity: Cytotoxicity Assessment for CPHEA's Radioactive Iodide Uptake (RAIU) Assay for Sodium/Iodide Symporter (NIS) Inhibition, Stoker and Laws Labs (AID 2283897)
# Method in brief: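 hNIS-HEK293T-EPA human kidney cells were exposed for 2 hours at room temperature to test chemicals (0.001–100uM, 0.5% final DMSO) in HEPES-buffered HBSS, pH 7.4. Viability was read as ATP content by luciferase bioluminescence, loss of signal versus DMSO.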
# Caspase-3 (Homo sapiens) = Caspase-3 (Homo sapiens) (UniProt P42574); assay: NVS_ENZ_hCASP3: NovaScreen (NVS) Enzymatic Assay for human Caspase 3 (CASP3) (AID 2283139)
# Chain of Caspase-3 (Homo sapiens) (P42574 whole entry, looked up): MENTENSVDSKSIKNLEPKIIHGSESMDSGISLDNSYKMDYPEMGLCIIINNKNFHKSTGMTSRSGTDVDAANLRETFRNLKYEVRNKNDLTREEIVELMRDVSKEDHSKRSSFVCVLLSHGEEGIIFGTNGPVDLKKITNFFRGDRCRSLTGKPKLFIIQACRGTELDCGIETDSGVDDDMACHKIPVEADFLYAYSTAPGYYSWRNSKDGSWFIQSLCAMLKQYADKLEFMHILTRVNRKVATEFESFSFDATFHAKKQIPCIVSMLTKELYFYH
# Method in brief: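 Single-concentration screening at 25 uM in duplicate, with concentration-response follow-up to a 50 uM maximum for chemicals passing the threshold. Caspase-3 (human, E. coli-expressed) activity was read as substrate fluorescence after 1 h, with loss of signal relative to DMSO.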
# [16] = target: human Phosphodiesterase 5 (PDE5), PDE5A (gene 8654) (UniProt O76074); assay: NVS_ENZ_hPDE5: NovaScreen (NVS) Enzymatic Assay for human Phosphodiesterase 5 (PDE5) (AID 2283194)
# Method in brief: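 Screening began in duplicate at 25 uM, with actives taken into concentration-response. Enzyme activity of recombinant PDE5 toward its substrate was measured at 1 h by fluorescence mobility-shift detection, relative to DMSO controls.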
# [17] = target: human Vascular Endothelial Growth Factor Receptor 1 (VEGFR1), FLT1 (gene 2321) (UniProt P17948); assay: NVS_ENZ_hVEGFR1: NovaScreen (NVS) Enzymatic Assay for human Vascular Endothelial Growth Factor Receptor 1 (VEGFR1) (AID 2283226)
# Chain of human Vascular Endothelial Growth Factor Receptor 1 (VEGFR1), FLT1 (gene 2321) (P17948 whole entry, looked up): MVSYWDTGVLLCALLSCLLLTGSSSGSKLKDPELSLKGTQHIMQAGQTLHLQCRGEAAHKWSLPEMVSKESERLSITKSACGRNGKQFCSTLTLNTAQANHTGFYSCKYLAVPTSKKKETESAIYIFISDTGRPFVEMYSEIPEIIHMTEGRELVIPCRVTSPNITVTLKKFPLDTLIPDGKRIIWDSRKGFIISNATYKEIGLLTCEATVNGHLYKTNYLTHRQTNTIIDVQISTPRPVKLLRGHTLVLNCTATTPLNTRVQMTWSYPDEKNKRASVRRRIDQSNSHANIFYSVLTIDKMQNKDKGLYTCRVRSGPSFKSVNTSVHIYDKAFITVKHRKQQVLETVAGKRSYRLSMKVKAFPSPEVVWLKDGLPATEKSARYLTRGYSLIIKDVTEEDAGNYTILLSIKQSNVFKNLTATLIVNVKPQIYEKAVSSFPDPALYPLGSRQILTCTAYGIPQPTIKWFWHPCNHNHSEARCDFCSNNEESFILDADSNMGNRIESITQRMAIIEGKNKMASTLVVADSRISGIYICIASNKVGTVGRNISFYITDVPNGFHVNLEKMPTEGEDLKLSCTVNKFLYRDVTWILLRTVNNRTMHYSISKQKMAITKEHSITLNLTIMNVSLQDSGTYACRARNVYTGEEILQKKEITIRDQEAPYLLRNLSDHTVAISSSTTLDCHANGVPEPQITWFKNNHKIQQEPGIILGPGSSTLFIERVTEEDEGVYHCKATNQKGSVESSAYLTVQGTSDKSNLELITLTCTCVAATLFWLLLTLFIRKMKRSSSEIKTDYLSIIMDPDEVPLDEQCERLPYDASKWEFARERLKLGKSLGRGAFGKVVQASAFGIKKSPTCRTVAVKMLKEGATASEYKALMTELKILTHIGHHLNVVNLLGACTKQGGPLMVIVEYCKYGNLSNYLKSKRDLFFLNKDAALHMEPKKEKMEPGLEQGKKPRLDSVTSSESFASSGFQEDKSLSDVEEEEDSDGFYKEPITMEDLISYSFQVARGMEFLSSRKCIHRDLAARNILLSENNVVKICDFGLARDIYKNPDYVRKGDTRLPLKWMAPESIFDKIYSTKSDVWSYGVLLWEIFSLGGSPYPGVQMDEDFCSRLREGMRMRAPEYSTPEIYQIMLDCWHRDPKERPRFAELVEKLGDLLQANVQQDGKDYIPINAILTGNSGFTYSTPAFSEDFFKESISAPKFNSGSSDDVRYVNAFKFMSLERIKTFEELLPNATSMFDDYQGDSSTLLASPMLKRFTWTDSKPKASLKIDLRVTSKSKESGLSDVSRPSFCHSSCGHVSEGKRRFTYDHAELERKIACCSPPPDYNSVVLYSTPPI
# Method in brief: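 Kinase activity of recombinant human VEGFR1 was read by fluorescence after electrophoretic separation of product from substrate, 1 h post-dosing; initial duplicate single-point testing at 25 uM, followed by concentration-series follow-up, with DMSO as baseline.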
structure (smiles),measurement,setting,value
CC1(C)S[C@@H]2[C@H](NC(=O)[C@H](N)c3ccccc3)C(=O)N2[C@H]1C(=O)O,outcome,[1],inactive
Cc1cc(O)cc(C)c1Cl,AC50,[2],68.1 µM (active) and 34.5 µM (active)
same,AC50,[3],29.3 µM (active) and 19.5 µM (active)
same,AC50,[4],48.2 µM (active) and 63.3 µM (active)
same,outcome,[5],inactive
same,outcome,[6],inactive
same,outcome,[7],inactive
same,outcome,[8],inactive
same,outcome,[9],inactive
same,outcome,[10],inactive
same,outcome,[11],inactive
same,outcome,[12],inactive
same,outcome,[13],inactive
CC(C)CC(=O)O,outcome,[14],inactive
CC(C)n1c(/C=C/[C@@H](O)C[C@@H](O)CC(=O)O)c(-c2ccc(F)cc2)c2ccccc21,outcome,THRA (gene 7067),inactive
same,outcome,THRB (gene 7068),inactive
Cc1cccnc1,outcome,[15],inactive
CCC(C)=NO,outcome,Caspase-3 (Homo sapiens),inactive
same,outcome,[16],inactive
CC(=O)CCc1ccccc1,outcome,[17],inactive
